# Compounds with a hit are over-represented: about 3.2% of the library has one in this group of screens.
# S16 F2sN tox = Cell viability qHTS assay in S16 Pmp22-F2sN cells. S16 Pmp22-F2sN Schwann cells viability, CellTiter-Glo, 24 h. Potency, µM (top dose mostly 57.5 µM), hits mostly cytotoxic. 0.48% of 43,000 active; further: nearly all actives have a fitted effect of over 65% in size
#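 Luminescence from CellTiter-Glo, read by CCD camera after a 15 min room-temperature incubation, served as the viability signal. Reporter Schwann cells (S16 Pmp22-F2sN) had been treated with pin-transferred compounds for 24 h at 37C.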
# PMP22 txn = Cell-based coincidence reporter assay to measure PMP22 gene transcription in S16 Pmp22-F2sN cells - Primary screen | 2% of 43,000 active | S16 Pmp22-F2sN Schwann cells (luciferase reporters placed in the Pmp22 gene), FLuc/NLuc coincidence luminescence, 24 h | Potency, µM (doses to about 57.5 µM), usual class: inhibitors; active means clear falling dose curves in both reporters; inconclusive means both reporters move, but less clearly or upward; inactive means either reporter flat; the % is the NLuc reporter signal
#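 Transcriptional readout in edited S16(c9) cells: two luciferases reported from the Pmp22 locus, measured in turn after 24 h compound incubation.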
# mTORC1 inh = Acumen qHTS Assay for Inhibitors of the mTORC1 Signaling Pathway in MEF (Tsc2-/-, p53-/-) Cells: Sytravon. Tsc2-/- p53-/- MEF, phospho-rpS6 immunofluorescence/PI, 24 h. Potency, µM (titrated, usually from 38.3 µM), hits mostly inhibitors. 0.78% of 44,000 active. AID 493208, 2011; further: nearly all actives have a fitted effect of over 50% in size
#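 Cell-based qHTS: Tsc2-/- p53-/- MEF, 24 h cpd, 37 °C; fix/perm, anti-phospho-S6 Alexa-488 + PI; Acumen 488 nm scan; pS6/PI ratio, % positive cells; rapamycin 7.5 nM = inhibition ref; PI count = viability.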
# p53null 39C kill = qHTS Screen for Compounds that Selectively Target Cancer Cells with p53 Mutations: Cytotoxicity of p53 Null Cells at the Nonpermissive Temperature; H1299 p53-null (neo) cells, 39C, ATPlite viability, 24 h; Potency, µM (highest dose often 46.1 µM), hits mostly cytotoxic; 0.97% of 55,000 active; AID 904, 2007; further: nearly all actives have a fitted effect of over 50% in size
#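 Luminescent ATP signal reported cell survival after H1299 lines (neo, p53 null; or p53 A138V) received up to 46 uM compound and 24 hr incubation at 39C.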
# p53null 32C kill = qHTS Screen for Compounds that Selectively Target Cancer Cells with p53 Mutations: Cytotoxicity of p53 Null Cells at the Permissive Temperature; Potency, µM (titrated, usually from 46.1 µM), usual class: cytotoxic; 0.62% of 55,000 active; H1299-neo p53 null cells, ATP luminescence, 24 h, 32C; further: nearly all actives have a fitted effect of over 55% in size
#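 AC50 values derive from Hill modelling of qHTS concentration-response data (up to 46 uM) in H1299-neo cells. Cells were treated 24 h at 32C following overnight attachment at 37C; viability was read as cellular ATP.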
# NLuc sat counter = Biochemical NLuc saturation counterscreen for small molecule modulators of PMP22 gene expression - Nano-Glo assay | shares compounds with PMP22 txn | Secreted NLuc enzyme (filtered S16 cell medium), Nano-Glo luminescence | Potency, µM (series often up to 57.5 µM), most hits filed as inhibitors | 4% of 690 active
# NLuc Km counter = Biochemical coelenterazine-based NLuc counterscreen for small molecule modulators of PMP22 gene expression - Km assay. 5% of 690 active. shares compounds with PMP22 txn. Potency, µM (top dose mostly 57.5 µM), usual class: inhibitors. secreted NLuc enzyme, coelenterazine luminescence, Km conditions
# FLuc ctr PMP22 = Biochemical FLuc counterscreen for small molecule modulators of PMP22 gene expression. shares compounds with PMP22 txn. purified P. pyralis FLuc, luminescence, 10 min. Potency, µM (series often up to 57.5 µM), actives largely listed as inhibitors. 690 tested, under 10 active. AID 1508640, 2021
# Target sequence (P08659 whole entry, looked up): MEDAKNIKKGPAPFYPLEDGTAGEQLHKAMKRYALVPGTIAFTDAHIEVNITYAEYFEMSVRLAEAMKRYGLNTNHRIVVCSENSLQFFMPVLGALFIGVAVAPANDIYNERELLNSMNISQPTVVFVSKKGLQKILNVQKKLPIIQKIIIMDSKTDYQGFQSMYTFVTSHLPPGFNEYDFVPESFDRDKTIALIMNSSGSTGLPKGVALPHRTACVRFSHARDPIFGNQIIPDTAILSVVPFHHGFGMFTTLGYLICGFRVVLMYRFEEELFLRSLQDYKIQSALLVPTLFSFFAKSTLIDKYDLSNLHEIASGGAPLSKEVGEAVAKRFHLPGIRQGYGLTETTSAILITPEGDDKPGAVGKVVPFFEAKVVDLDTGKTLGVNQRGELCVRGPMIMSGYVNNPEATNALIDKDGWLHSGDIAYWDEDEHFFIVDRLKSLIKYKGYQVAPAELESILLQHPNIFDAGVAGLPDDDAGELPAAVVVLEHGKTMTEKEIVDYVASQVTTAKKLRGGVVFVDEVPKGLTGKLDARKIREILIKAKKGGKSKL
# S16 viab conf = Cell viability qHTS assay in S16 Pmp22-F2sN cells - Confirmatory screen. Potency, µM (highest dose often 57.5 µM), usual class: cytotoxic. AID 1508641, 2021. 7% of 690 active. S16 Schwann cells viability, CellTiter-Glo ATP luminescence, 24 h. shares compounds with PMP22 txn
# PMP22 txn conf = Cell-based coincidence reporter assay to measure PMP22 gene transcription in S16 Pmp22-F2sN cells - Confirmatory screen; shares compounds with PMP22 txn; 22% of 690 active; Potency, µM (top dose mostly 57.5 µM), most hits filed as inhibitors; AID 1508646, 2021; S16 Schwann cells Pmp22-F2sN, dual luciferase, 24 h; active means clear falling dose curves in both reporters; inconclusive means both reporters move, but less clearly or upward; inactive means either reporter flat; the % is the FLuc reporter signal
# PMP22 prot conf = Cell-based HiBiT reporter assay to measure PMP22 protein expression in S16 Pmp22-HiBiT cells - Confirmatory screen. Potency, µM (doses to about 27.9 µM), actives largely listed as inhibitors. 95 tested, under 10 active. shares compounds with PMP22 txn. S16 Schwann cells Pmp22-HiBiT, luminescence, 48 h
# Target sequence (P25094 whole entry, looked up): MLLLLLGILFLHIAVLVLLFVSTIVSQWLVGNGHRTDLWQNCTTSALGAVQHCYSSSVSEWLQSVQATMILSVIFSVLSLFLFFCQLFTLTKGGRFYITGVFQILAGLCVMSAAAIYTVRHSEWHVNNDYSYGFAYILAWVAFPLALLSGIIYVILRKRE
# A number is an active result; i = inactive; ? = inconclusive; nt = no result shown. Unless noted, the call rests on the fitted dose curve; in most records, active means well fitted curve in the direction sought with a large enough effect; inconclusive means small, poorly fitted or top-dose-only effect, or another doubt; inactive means no such curve, though single readings can be large; an effect the other way counts as inactive or inconclusive.
SMILES,S16 F2sN tox,PMP22 txn,mTORC1 inh,p53null 39C kill,p53null 32C kill,NLuc sat counter,NLuc Km counter,FLuc ctr PMP22,S16 viab conf,PMP22 txn conf,others
Cn1c(=O)oc2cc(S(=O)(=O)N3CCCC(C(=O)N4CCN(c5cccc(Cl)c5)CC4)C3)ccc21 (stereo not given),i,12.7µM,i,i,i,i,i,i,i,17.2µM,PMP22 prot conf=?
Cc1ccc2c(c1)N(C(=O)CCC(=O)NCc1cccs1)CC(C)O2 (stereo not given),i,i,i,i,i,nt,nt,nt,nt,nt,
CCOC(=O)c1ccc(N2C(=O)c3n[nH]c(-c4ccco4)c3C2c2ccc(C)cc2)cc1 (stereo not given),i,?,?,?,i,nt,nt,nt,nt,nt,
CCOc1ccccc1NC(=O)c1c(NC(=O)COc2ccccc2)sc2c1CCCCC2,i,12.7µM,i,i,i,i,i,i,i,i,
Cc1ccc(C(=O)n2nc(C)c(S(=O)(=O)N3CCCCCC3)c2C)cc1,i,?,?,i,i,nt,nt,nt,nt,nt,
O=C(Nc1ccc(Cl)cc1)c1cnn2c1NC(c1ccccc1)=CC2c1ccccc1 (stereo not given),?,14.1µM,i,?,i,?,?,i,i,?,
Cn1c(SCc2nc(-c3ccccc3)no2)nnc1-c1cccs1,nt,nt,nt,i,i,nt,nt,nt,nt,nt,
CCc1ccccc1Nc1cc(C(=O)NCCCN(C)C2CCCCC2)c2ccccc2n1,?,20µM,?,i,i,i,i,i,?,?,
O=C(C1CCN(c2ncnc3c2nc2n3CCCCC2)CC1)N1CCN(c2ccc(F)cc2)CC1,?,?,i,i,i,nt,nt,nt,nt,nt,
Cn1nnnc1SCCNCc1cc(Br)ccc1OCc1ccccc1Cl,?,16µM,i,i,i,?,?,i,i,?,
Cc1nn2c(=O)cc(COC(=O)c3ccc(NC(=O)c4ccc(C(C)(C)C)cc4)cc3)nc2s1,i,i,i,i,i,nt,nt,nt,nt,nt,
COc1ccc(C)cc1NC(=O)Cn1c(=O)cc(C)c2c(C)nn(C)c21,i,7.6µM,i,i,i,i,i,i,i,?,
CCCCn1c(=N)c(C(=O)NC2CCCCC2)cc2c(=O)n3cccc(C)c3nc21,i,i,i,i,i,nt,nt,nt,nt,nt,
COc1ccc(Nc2cc(C)nc3c(C)c(C)ccc23)cc1,i,14.2µM,?,i,i,i,i,i,i,i,
CCOc1ccc(S(=O)(=O)Nc2ccc3oc(C)c(C(=O)OC(C)C)c3c2)cc1,i,?,i,i,i,nt,nt,nt,nt,nt,
CCC(=O)Nc1ccc(CC)cc1-c1nc2ccccc2n(CC(=O)c2ccc(OC)cc2)c1=O,i,i,i,i,i,nt,nt,nt,nt,nt,
CCc1ccc(C(=O)c2cn(CC(=O)Nc3ccc4c(c3)OCO4)c3ccc(CC)cc3c2=O)cc1,i,12.6µM,i,?,i,i,i,i,?,12.2µM,PMP22 prot conf=?
COc1ccc(C(C)=O)cc1CSc1nc(Nc2ccc(F)c(F)c2)c2ccccc2n1,i,18µM,i,i,i,?,?,i,i,?,
COc1ccc2nc(NC(=O)c3nc(S(=O)(=O)Cc4ccc(C)cc4)ncc3Cl)sc2c1,28µM,7.3µM,?,?,i,i,i,i,i,i,
Cc1ccc(CNC(=O)c2nc(S(=O)(=O)Cc3ccc(C)cc3)ncc2Cl)cc1,?,10µM,i,?,i,i,i,i,i,17µM,PMP22 prot conf=i
COC(=O)c1ccccc1NC(=O)c1nc(S(=O)(=O)Cc2cccc(C)c2)ncc1Cl,?,5.3µM,i,i,i,i,3.9µM,i,?,7.3µM,PMP22 prot conf=i
CCOc1ccccc1NC(=O)Nc1nnc(N(C)Cc2ccccc2)s1,i,i,i,i,i,nt,nt,nt,nt,nt,
CCN(CC)CCn1c2c(c(SCC(=O)Nc3cccc(C(F)(F)F)c3)nc1=O)CCC2,i,16µM,i,i,i,i,i,i,i,?,
Cc1cccc(-n2c(=O)c3c(c4cc(C)ccc4n3C)n(CC(=O)NCCC3=CCCCC3)c2=O)c1,i,?,i,i,i,i,i,i,?,17µM,PMP22 prot conf=i
CCCN1C(C(=O)c2ccccc2)=C(OC(=O)c2ccc(OC)cc2)c2ccccc2S1(=O)=O,i,?,i,i,i,nt,nt,nt,nt,nt,
Cc1ccc(S(=O)(=O)c2nnn3c2nc(N2CCOCC2)c2sccc23)cc1C,i,13µM,i,i,i,?,i,i,i,i,
COc1ccc(C2CC(=O)N(CC(=O)Nc3cccc(C)c3C)c3ccccc3S2)cc1OC (stereo not given),i,12µM,i,i,i,?,?,i,i,i,
Oc1ccc(NCc2ccccc2OCc2ccccc2F)cc1,28µM,20µM,i,i,i,?,?,?,i,i,
CCOC(=O)c1sc2ccccc2c1S(=O)(=O)N1CCN(c2ccccc2)CC1,i,i,i,i,i,nt,nt,nt,nt,nt,
